Structures are written as SMILES. Values joined by “and” are separate entries in the source; they are usually repeats but may differ in a detail not shown here. Equal values may be shown once. More than one record can exist for a structure, and the calls need not agree. Active and inactive are the calls of the source. How the source made its calls: active means hit-call score of the fitted dose curve at least 0.9, where 1 is the maximum; inconclusive means response in the unintended direction; inactive means score below 0.9.

For the experiment, the system named is rat CYP2B1, gene 24300. Kind of experiment: NVS_ADME_rCYP2B1: NovaScreen (NVS) CYP450-related Enzyme Activity (ADME) Assay for rat CYP2B1 (AID 2283117). The procedure:
NVS_ADME_rCYP2B1 is a biochemical, single-readout assay that uses extracted gene-proteins in a cell-free assay. Measurements were taken 0.75 hour after chemical dosing in a 96-well plate.NVS_ADME_rCYP2B1 is one of one assay component(s) measured or calculated from the NVS_ADME_rCYP2B1 assay. It is designed to make measurements of enzyme activity, a form of enzyme reporter, as detected with fluorescence intensity signals by Fluorescence technology.Data from the assay component NVS_ADME_rCYP2B1 was analyzed into 1 assay endpoint. This assay endpoint, NVS_ADME_rCYP2B1, was analyzed in the positive analysis fitting direction relative to Acetonitrile as the negative control and baseline of activity. Using a type of enzyme reporter, loss-of-signal activity can be used to understand changes in the enzymatic activity as they relate to the gene Cyp2b1. Furthermore, this assay endpoint can be referred to as a primary readout, because this assay has produced multiple assay endpoints where this one serves a enzymatic activity function. To generalize the intended target to other relatable targets, this assay endpoint is annotated to the cyp intended target family, where the subfamily is xenobiotic metabolism.
Binding assays used specific radioligands (tritiated, iodinated) with non-radioactive competitive displacement ligands in agonist or antagonist protocols (as indicated) and various reference compounds and inhibitors to titrate specific binding to receptors and transporters. Most enzyme assays (CYPs, kinases, phosphatases, proteases, HDACs) used recombinant protein and specific substrates (fluorescence mostly, some colorimetric and radioactive) and inhibitors, followed by a biochemical separation of substrate and product. All assays for the biochemical HTS were initially run in duplicate at a single concentration (10 uM for CYP450 assays and 25 uM for all others). Assay-chemical combinations meeting a pre-defined threshold (e.g., 30% inhibition and other criteria defined below) were then run in singleton concentration-response format with maximum concentration of 20 uM for CYPs and 50 uM for all others. Each assay was run with positive and negative controls, and concurrent controls on every plate. The follow-up (secondary) screen tested active chemical-pairs in concentration series, as well as a few additional assays not tested in the primary screen, some selected negative inactives, and several cases re-run in the concentration series for confirmatory purposes.
On to `C#C[C@]1(O)CC[C@H]2[C@@H]3CCc4cc(O)ccc4[C@H]3CC[C@@]21C`, for which the AC50 is 2.5 µM (active) and 4.16 µM (active) and 1.77 µM (active). As for `CCCCCCC(C)OC(=O)COc1nc(F)c(Cl)c(N)c1Cl` (stereo not drawn), the AC50 is 6.09 µM (active). For `CC(C)(C)[C@@H](O)[C@@H](Cc1ccc(Cl)cc1)n1cncn1`, the AC50 was 1.35 µM (active). `BrC1CCC(Br)C(Br)CCC(Br)C(Br)CCC1Br` (stereo not drawn): the outcome was inactive.

As for `CC(=O)[C@H]1CC[C@H]2[C@@H]3CCC4=CC(=O)CC[C@]4(C)[C@H]3CC[C@]12C`, the result was inactive.

Regarding `C[C@]12CC[C@@H]3c4ccc(O)cc4CC[C@H]3[C@@H]1CC[C@@H]2O`, the AC50 was 14.1 µM (active). Same read-out and setting: for `CCCCCCCCCCCCCC[P+](CCCC)(CCCC)CCCC` the value was 6.5 µM (active).

In the case of `C#CCOC(=O)[C@@H](C)Oc1ccc(Oc2ncc(Cl)cc2F)cc1`, the AC50 was 1.36 µM (active). For `Oc1ccc(C(c2ccc(O)cc2)C(Cl)(Cl)Cl)cc1`, the AC50 was 9.18 µM (active). In the case of `Cc1cc(O)cc(C)c1Cl`, the AC50 is 16.7 µM (active).

In the case of `O=c1c(-c2ccc(O)cc2)coc2cc(O)cc(O)c12`, the compound was called inactive. Turning to `CCN(CC)CCOc1ccc(C(=C(Cl)c2ccccc2)c2ccccc2)cc1`, the AC50 was 7.35 µM (active) and 7.71 µM (active); the compound was classed as inactive. As for `CCCCOC(=O)C(C)Oc1ccc(Oc2ccc(C(F)(F)F)cn2)cc1` (stereo not drawn), the result was inactive.

Take `C=CCOC(Cn1ccnc1)c1ccc(Cl)cc1Cl` (stereo not drawn): the AC50 is 0.0108 µM (active).

On to `NC(=NCCCCCCN=C(N)/N=C(\N)Nc1ccc(Cl)cc1)/N=C(\N)Nc1ccc(Cl)cc1`, for which the AC50 was 5.93 µM (active). `CC(=O)O[C@]1(C(C)=O)CC[C@H]2[C@@H]3C=C(Cl)C4=CC(=O)[C@@H]5C[C@@H]5[C@]4(C)[C@H]3CC[C@@]21C`: the result was inactive. As for `N#CSCSc1nc2ccccc2s1`, the AC50 is 3.96 µM (active).

(Values after PubChem BioAssay (EPA / NIEHS).)
